PubChem BioAssay AID1578 (Sanford-Burnham Center for Chemical Genomics, 2009)
The campaign covered roughly 290,000 compounds. About 3,000 (1%) were called active. What follows is part of a selection rich in actives, with near analogues and random picks from the rest. A number with no mark means an inactive call. Cut-off read from the data, not from the text of the source: active = inhibition mostly above about 36% (no sharp cut-off); inactive = mostly below about 34%.

Assay: NOD1 signaling inhibitors, primary screen, cell-based, luminescence, uHTS (AID 1578);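 note: HEK-293T reporter cells stimulated with the NOD1 agonist gamma-tri-DAP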
Details: NOD1-driven NF-kB luciferase reporter cells, at 4 µM, stronger effect = higher value

SMILES | inhibition
Cc1cc(O)c(C(=O)/C=C/c2ccc(Cl)cc2)c(=O)o1 | 46.1% (active)
CCOc1ccccc1NC(=O)Nc1ccc2c(c1)OCO2 | -52.1%
O=C(O)c1ccc2c(=O)n3c(nc2c1)/C(=C/c1ccc(C(F)(F)F)cc1)CC3 | 1.9%
COC(=O)c1ccc(/C=N/NC(=O)c2ccc3nc[nH]c3c2)cc1 | -10.6%
Cc1ccc(-n2nnc(-c3nccs3)n2)cc1 | 77.8% (active)
COc1ccccc1N1Cc2ccc(OC)c(OC)c2C1=O | -5.2%
COc1ccc(NC(=O)Cc2c(C)n(C(=O)c3ccc(Cl)cc3)c3ccc(OC)cc23)cc1 | -13.3%
C=C(C)CN(CC)c1nc(N)c2c(N)nc3c(c2c1C#N)CC(=O)N3C12CC3CC(CC(C3)C1)C2 | -11.3%
O=C(c1cc2ccccc2oc1=O)N(Cc1ccccc1)Cc1ccc2c(c1)OCO2 | 50.1% (active)
COc1ccc2cc(C#N)c(Cl)nc2c1 | -29.7%
O=C(NCC1CCCO1)c1cc2c([nH]c3ccccc32)c(-c2cccc(Br)c2)n1 (configuration not stated) | 33.6%
Cc1cc(C)cc(C(=O)NCc2ccc3c(c2)OCO3)c1 | -31%
CCC(NC(=O)NNC(=O)c1ccncc1)(C(F)(F)F)C(F)(F)F | -3.5%
CCOc1cc2[nH]c(=O)n(CCC(=O)NCCc3ccccc3)c(=O)c2cc1OCC | -0.5%
CCCSc1nsc(NC(=O)Nc2ccc(F)cc2F)n1 | 43%
Cc1ccccc1C(=O)NC(=S)N(CCO)Cc1ccccc1 | -10.6%
COc1ccc2nc(N3CCCCC3)c(C#N)cc2c1 | -123%
Cc1ccc(CSc2nn3c(=O)c(C)nnc3s2)cc1 | -32.1%
C=C(C)COc1ccc(-c2[nH]ncc2-c2ccc(Br)cc2)c(O)c1 | -22.6%
Fc1ccccc1/C=N/Nc1nc2ccccc2o1 | -1.1%
CCOc1ccc(C(=O)CCN2CCCCC2)cc1 | 44%
O=S(=O)(c1cnc(Cl)c(Cl)c1)N1CCN(c2ncccn2)CC1 | -5.2%
O=C(CN1C(=O)NC2(CCCCC2)C1=O)N1CCN(S(=O)(=O)c2ccccc2)CC1 | -35.1%
O=C1C2C3C=CC(C3)C2C(=O)N1c1ccncc1 (configuration not stated) | 29.4%
CCOC(=O)c1ccc(Oc2cn[nH]c2-c2ccc(O)cc2O)cc1 | 5.5%
O=C(NC(=S)N(CCc1ccccc1)CCc1ccccc1)c1ccco1 | 97.6% (active)

SMILES | inhibition
CCOC(=O)N1CCN(C(=O)Cn2nc(C)c3sc4ccccc4c3c2=O)CC1 | 53.1% (active)
C/C(=C\c1ccccc1)C(=O)Nc1cc(C)on1 | -6.1%
O=C1NC(=S)N/C1=C\c1cccnc1 | 33.9% (active)
Cc1ccccc1OCC(=O)Nc1ccc2[nH]ncc2c1 | -17.7%
CCOC(=O)c1[nH]ncc1CN1CCCC(C(=O)c2ccc(OC)c(OC)c2)C1 (configuration not stated) | 111% (active)
O=C(CCCn1c(=S)[nH]c2cc3c(cc2c1=O)OCO3)N1CCN(c2ccc(F)cc2)CC1 | -8.6%
Cc1cc(C(=O)CSc2nnc(-c3ccco3)o2)c(C)n1Cc1ccco1 | 3.1%
CCOc1ccccc1C(=O)N(Cc1sccc1C)C1CCS(=O)(=O)C1 (configuration not stated) | -17.4%
COc1ccc2nc(C)cc(N3CC(C)OC(C)C3)c2c1 (configuration not stated) | 8.1%
CCCCNc1ccc(C(CC(N)=O)NC(=O)Cc2ccc(Br)cc2)cc1[N+](=O)[O-] (configuration not stated) | -9.3%
CC(C)(Cc1ccc(O)cc1)NC(=O)c1ccccc1 | 43.7%
CCCCc1oc2ccccc2c1C(=O)c1cc(I)c(OCCN(CC)CC)c(I)c1 | -7.6%
COc1cccc2cc(C(=O)OC3CCN(C)CC3)c(=O)oc12 | -29.1%
COc1ccc(-c2cn(-c3ccccc3)c(=S)[nH]2)cc1OC | -4.4%
N=C1C(c2nc3ccccc3s2)=C(O)CN1NC(=O)c1ccccc1[N+](=O)[O-] | -23%
C[n+]1c2n(c3ccccc31)N=C(c1ccc(-c3ccccc3)cc1)CS2 | 43.5%
O=C(CCC(=O)OCC(=O)c1ccc(Br)cc1)NC1CCCCC1 | -4.2%
CCOc1ccc(NC(=O)CCNC(=O)Cn2ccc3ccccc3c2=O)cc1 | -20.7%
C=CCNc1nc(Nc2ccc(OC)cc2)nc(OCC)n1 | -7.5%
C#CCN1C(=O)C(O)(CC(=O)/C=C/c2ccco2)c2ccccc21 (configuration not stated) | -14.4%
O=C1NC(=S)S/C1=C/c1ccc(N2CCOCC2)o1 | 27.5%
c1ccc(CNc2ncnc3sccc23)cc1 | 31.8%
CCCCCN1C2=NCCN2c2ccccc21 | -41.3%
Cc1ccccc1OCCCC(=O)Nc1nccs1 | 6.5%
NC(=O)c1c(NC(NC(=O)c2ccco2)(C(F)(F)F)C(F)(F)F)sc2c1CCCC2 | -24.2%
COc1cc(C(=O)Nc2scc(-c3ccccc3)c2C(=O)O)cc(OC)c1OC | -21.1%

SMILES | inhibition
O=C(CN1CCCC1)Nc1nnc(-c2cccs2)s1 | 74.9% (active)
Cc1ccc(C(=O)CSc2nc(-c3ccccc3)cc(=O)[nH]2)cc1 | 64.8% (active)
COc1ccc(CNS(=O)(=O)c2ccc(OC)cc2)cc1 | -1.2%
N#C/C(=C(/O)COC(=O)CCc1ccc(S(=O)(=O)N2CCOCC2)cc1)c1nc2ccccc2[nH]1 | 93.4% (active)
O=C(CCC(=O)Nc1ccccc1Cl)NNC(=S)Nc1ccccc1C(F)(F)F | -30.7%
Cc1ccc(OCC(=O)NC(C)c2ccc(Cl)c(Cl)c2)c([N+](=O)[O-])n1 (configuration not stated) | -30.1%
C=CCc1cccc(/C=N/NC(=O)C(C)Nc2cccc(C)c2)c1O (configuration not stated) | 53.5% (active)
Nc1ccc(S(=O)(=O)c2ccc(Cl)cc2)cc1 | 4%
COc1ccc(N2CCN(C(c3ccccc3OC)c3nnnn3C3CCCC3)CC2)cc1 (configuration not stated) | -19.3%
O=C(c1ccco1)N1CCN(C(=O)c2cc3c(s2)-c2ccccc2OC3)CC1 | -13%
CC1(C)Cc2nc(N)c(=O)sc2C1 | 5.3%
CN1/C(=C\C(=O)C[n+]2cccc(Br)c2)C(C)(C)c2ccccc21 | 30.4%
CCOC(=O)CC1C(=O)NCCN1C(=O)COc1ccc(C(C)(C)C)cc1 (configuration not stated) | -17.7%
COC(=O)C1C(=O)c2c(C)noc2CC1(C)C (configuration not stated) | 64.3% (active)
CCCC(c1nnnn1Cc1cccs1)N1CCN(C2CCCC2)CC1 (configuration not stated) | -49.9%
COc1ccc(C2NC(=S)NC(O)(C(F)(F)F)C2C(=O)c2cccs2)cc1 (configuration not stated) | -33.8%
COc1ccc(/C=C/C(=O)c2ccc(C(=O)/C=C/c3ccc(OC)c(OC)c3)cc2)cc1OC | -4.9%
O=C(Cn1c(=O)oc2cc(S(=O)(=O)N3CCCC3)ccc21)N1CCN(c2ccccn2)CC1 | -8%
COc1ccccc1Nc1nc(N)nc(CN2CCCCC2)n1 | -0.3%
O=C(CCS(=O)(=O)c1cc2c(cc1Cl)NC(=O)CO2)NCc1ccccc1 | 95% (active)
Cc1cc(CNC(=O)Cn2cc([N+](=O)[O-])cn2)c2ccccc2n1 | -28.9%
CCn1nc(C(=O)OCC(=O)c2cc(C)n(Cc3cccs3)c2C)c2ccccc2c1=O | -15%
CCOC(=O)c1sc(N(Cc2ccccc2)C(=O)COC(=O)c2ccccc2O)nc1C | -48%
CCOc1ccc(C(=O)C(CN2CCOCC2)c2ccccc2)cc1 (configuration not stated) | -28.1%
Cc1cc(CN(C)C(=O)c2cc(COc3ccc4ncccc4c3)on2)on1 | 13.2%
O=C(Nc1ccccc1)C1C2CCC3C(CCC21)C3(Cl)Cl (configuration not stated) | -42.4%

SMILES | inhibition
COc1ccc(NC(=O)CCCn2cnc3ccccc3c2=O)cc1 | 9%
CCCCN(C)C1CCN(C(=S)Nc2ccc(OC)cc2)CC1 | -31.8%
CCOC(=O)N1CCN(CC(O)COc2c(C)cccc2C)CC1 (configuration not stated) | 24.9%
COc1ccc(OC)c2c1C(=O)c1ccccc1C2=O | -6.7%
COc1ccc(N2CCN(C(=O)C3CCN(S(=O)(=O)c4c(C)noc4/C=C/N(C)C)CC3)CC2)cc1 | -9.1%
Cc1ccc(NNC(=O)CCc2ccccc2)c(C)c1 | -5%
COCCSc1nnc(NC(=O)Cc2ccc(OC)cc2)s1 | -20.4%
CCCn1c(N)c(C(c2ccc(OC)cc2)N2CCN(c3ccccc3)CC2)c(=O)[nH]c1=O (configuration not stated) | 10%
N#Cc1c(N)nc(Sc2ccc(Cl)cc2)c(C#N)c1-c1ccccc1Cl | 83.1% (active)
Cc1ccccc1CC(=O)N1CC(C)OC(C)C1 (configuration not stated) | -15.5%
COc1ccc(/C=C2/SC(=S)N(CCCC(=O)Nc3ccccc3C(=O)O)C2=O)cc1 | 34.1%
COC(=O)C1CN(C(=O)COc2ccccc2)c2ccccc2O1 (configuration not stated) | 15.9%
Cc1ccc(C(=O)C(C)N2C(=O)NC(C)(c3ccccc3)C2=O)cc1 (configuration not stated) | -36.5%
O=C(CNS(=O)(=O)c1cccc2nsnc12)NCc1ccc(Cl)cc1 | 47.4% (active)
CCNC(=S)Nc1cccc(F)c1C | -29.3%
CCOC(=O)C1(Cc2ccccc2)CCN(Cc2ccc(C)s2)CC1 | -14.9%
O=C(NCC(O)c1ccc2ccccc2c1)c1c(F)cccc1F (configuration not stated) | -2.4%
Cc1nnc(SCC(=O)NNC(=O)c2ccc(Br)cc2)n1C | -33.3%
Cc1ccc(N/N=C2\CS(=O)(=O)N(C)c3ccsc32)cc1 | 58.9% (active)
O=C(Cc1ccccc1)NNC(=O)Nc1ccccc1 | -23.5%
CCCCn1c(NC(=O)c2ccccc2Cl)c(C#N)c2nc3ccccc3nc21 | 20%
O=C(CCl)Nc1ccc(-c2ccccc2)cc1 | 78.6% (active)
COc1ccccc1NC(=O)Nc1ccc2c(c1)nc(C)n2C | -28.8%
COc1ccccc1N1CCN(C(=O)CCCNC(=O)Cn2cnc3sc(C)c(C)c3c2=O)CC1 | 17.8%
